Several values for one entry are separate records, joined by “and”; a condition that tells them apart may be missing. Identical values can stand only once. The source holds several records for some structures; these can differ, active in one and inactive in another. Activity calls are given as the source filed them. How the source made its calls: active means hit-call score of the fitted dose curve at least 0.9, where 1 is the maximum; inactive means score below 0.9.
Columns and labels:
[1] = read-out: Actin alpha 1 (ACTA1), ACTA1 (gene 58); experiment: BSK_MyoF_ACTA1: BioMAP Diversity Plus: MyoF Assay for Actin alpha 1 (ACTA1) Biomarker Activity (AID 2284244); conditions: primary human lung fibroblasts
Method in brief: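 Measured by ELISA: alpha-smooth muscle actin in human primary lung fibroblasts 24 h after dosing, with DMSO as baseline and upward signal change as the fitted direction.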

[2] = read-out: Interleukin 2 (IL2), IL2 (gene 3558); experiment: BSK_BT_xIL2: BioMAP Diversity Plus: BT Assay for Interleukin 2 (IL2) Biomarker Activity (AID 2284245); conditions: primary human B cells with PBMC
Method in brief: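 Secreted interleukin-2 from human B cell/PBMC co-cultures, measured 24 h post-dosing by Luminex multiplex immunoassay. Upward-direction curve fitting against DMSO baseline.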

[3] = read-out: Basic fibroblast growth factor (bFGF), FGF2 (gene 2247); experiment: BSK_MyoF_bFGF: BioMAP Diversity Plus: MyoF Assay for Basic fibroblast growth factor (bFGF) Biomarker Activity (AID 2284246); conditions: primary human lung fibroblasts
Method in brief: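 In this multiplexed cell system, lung fibroblasts (human primary) receive test chemical for 24 h before ELISA detection of bFGF; DMSO defines baseline and the analysis direction is positive.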

[4] = read-out: Monokine induced gamma interferon (MIG), CXCL9 (gene 4283); experiment: BSK_KF3CT_MIG: BioMAP Diversity Plus: KF3CT Assay for Monokine induced gamma interferon (MIG) Biomarker Activity (AID 2284248); conditions: primary human keratinocytes with fibroblasts
Method in brief: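 The assay uses a co-culture of human keratinocytes and foreskin fibroblasts. Measurement occurs 24 hours after dosing, with MIG detected by ELISA and the DMSO control as baseline.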

[5] = read-out: Vascular cell adhesion molecule 1 (VCAM1), VCAM1 (gene 7412); experiment: BSK_BF4T_VCAM1: BioMAP Diversity Plus: BF4T Assay for Vascular cell adhesion molecule 1 (VCAM1) Biomarker Activity (AID 2284249); conditions: primary human bronchial epithelial cells with fibroblasts
Method in brief: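 Human bronchial epithelial cell and dermal fibroblast co-culture exposed 24 h. VCAM-1 measured by ELISA; parallel SRB total-protein staining for cytotoxicity. Fitted in positive direction relative to DMSO.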

[6] = read-out: Collagen I, COL1A1 (gene 1277); experiment: BSK_hDFCGF_CollagenI: BioMAP Diversity Plus: hDFCGF Assay for Collagen I Biomarker Activity (AID 2284250); conditions: primary human foreskin fibroblasts
Method in brief: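 Cells were primary human foreskin fibroblasts treated for 24 h. Collagen I levels were then determined by ELISA and compared against DMSO controls.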

[7] = read-out: Interferon-inducible T-cell alpha chemoattractant (ITAC), CXCL11 (gene 6373); experiment: BSK_hDFCGF_ITAC: BioMAP Diversity Plus: hDFCGF Assay for Interferon-inducible T-cell alpha chemoattractant (ITAC) Biomarker Activity (AID 2284251); conditions: primary human foreskin fibroblasts
Method in brief: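 Primary human foreskin fibroblasts (hDFCGF system) treated for 24 h; I-TAC quantified by ELISA. Gain-direction fitting versus DMSO; parallel SRB staining of total protein flagged overt cytotoxicity.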

[8] = read-out: Monocyte Chemoattractant Protein-1 (MCP1), CCL2 (gene 6347); experiment: BSK_IMphg_MCP1: BioMAP Diversity Plus: IMphg Assay for Monocyte Chemoattractant Protein-1 (MCP1) Biomarker Activity (AID 2284253); conditions: primary human endothelial cells with macrophages
Method in brief: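 Human venular endothelial cells co-cultured with macrophages; MCP-1 measured by ELISA 24 hours post-dose and fitted against DMSO. Cytotoxicity monitored by SRB total-protein staining in parallel cultures.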

[9] = read-out: Macrophage Inflammatory Protein-1 Alpha (MIP1a), CCL3 (gene 6348); experiment: BSK_IMphg_MIP1a: BioMAP Diversity Plus: IMphg Assay for Macrophage Inflammatory Protein-1 Alpha (MIP1a) Biomarker Activity (AID 2284255); conditions: primary human endothelial cells with macrophages
Method in brief: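 Co-culture of human venular endothelial cells and macrophages exposed to compounds for 24 h; MIP-1a measured by ELISA relative to DMSO. Cytotoxicity assessed in parallel cultures by sulforhodamine B total-protein staining at 560 nm.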

[10] = read-out: Plasminogen activator inhibitor-1 (PAI1), SERPINE1 (gene 5054); experiment: BSK_MyoF_PAI1: BioMAP Diversity Plus: MyoF Assay for Plasminogen activator inhibitor-1 (PAI1) Biomarker Activity (AID 2284256); conditions: primary human lung fibroblasts
Method in brief: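 Activity reflects increased PAI-1, determined by ELISA and compared with DMSO, in human lung fibroblasts treated for 24 h.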

[11] = read-out: CD69, CD69 (gene 969); experiment: BSK_IMphg_CD69: BioMAP Diversity Plus: IMphg Assay for CD69 Biomarker Activity (AID 2284257); conditions: primary human endothelial cells with macrophages
Method in brief: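 Human venular endothelial cells co-cultured with macrophages; CD69 quantified by ELISA 24 h after compound addition. Activity fitted in the positive direction relative to DMSO baseline; cytotoxicity tracked in parallel cultures via SRB total-protein staining.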

[12] = read-out: Eotaxin 3, CCL26 (gene 10344); experiment: BSK_BF4T_Eotaxin3: BioMAP Diversity Plus: BF4T Assay for Eotaxin 3 Biomarker Activity (AID 2284258); conditions: primary human bronchial epithelial cells with fibroblasts
Method in brief: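 Co-culture of human bronchial epithelial cells and dermal fibroblasts, exposed to chemicals for 24 h versus DMSO. Eotaxin-3 quantified by ELISA; cytotoxicity checked in parallel cultures by sulforhodamine B total-protein staining.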

[13] = read-out: Monocyte Chemoattractant Protein-1 (MCP1), CCL2 (gene 6347); experiment: BSK_BF4T_MCP1: BioMAP Diversity Plus: BF4T Assay for Monocyte Chemoattractant Protein-1 (MCP1) Biomarker Activity (AID 2284259); conditions: primary human bronchial epithelial cells with fibroblasts
Method in brief: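 Co-culture of bronchial epithelial cells and dermal fibroblasts dosed with chemical; MCP-1 measured by ELISA 24 h later. Activity fitted in positive direction versus DMSO; cytotoxicity checked by SRB staining in parallel cultures.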

[14] = read-out: Intercellular Adhesion Molecule 1 (ICAM1), ICAM1 (gene 3383); experiment: BSK_BF4T_ICAM1: BioMAP Diversity Plus: BF4T Assay for Intercellular Adhesion Molecule 1 (ICAM1) Biomarker Activity (AID 2284260); conditions: primary human bronchial epithelial cells with fibroblasts
Method in brief: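 Co-culture of human bronchial epithelial cells and dermal fibroblasts exposed 24 h to chemical; cell-surface ICAM-1 quantified by ELISA. Parallel SRB total-protein staining assessed cytotoxicity; activity fitted relative to DMSO.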

[15] = read-out: Interleukin-8 (IL8), CXCL8 (gene 3576); experiment: BSK_MyoF_IL8: BioMAP Diversity Plus: MyoF Assay for Interleukin-8 (IL8) Biomarker Activity (AID 2284261); conditions: primary human lung fibroblasts
Method in brief: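 In this multiplexed primary-cell system, fibroblasts from human lung are treated with chemicals, and IL-8 is detected by ELISA at 24 h, with DMSO serving as the negative reference.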

[16] = read-out: Interleukin-8 (IL8), CXCL8 (gene 3576); experiment: BSK_BF4T_IL8: BioMAP Diversity Plus: BF4T Assay for Interleukin-8 (IL8) Biomarker Activity (AID 2284263); conditions: primary human bronchial epithelial cells with fibroblasts
Method in brief: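 Human bronchial epithelial cells with dermal fibroblasts co-culture; IL-8 measured by ELISA 24 hours after dosing, fitted vs DMSO. Cytotoxicity tracked in parallel cultures by SRB total-protein staining.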

[17] = read-out: Interleukin-1 alpha (IL1a), IL1A (gene 3552); experiment: BSK_BF4T_IL1a: BioMAP Diversity Plus: BF4T Assay for Interleukin-1 alpha (IL1a) Biomarker Activity (AID 2284264); conditions: primary human bronchial epithelial cells with fibroblasts
Method in brief: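 Human bronchial epithelial cells co-cultured with dermal fibroblasts, dosed and read at 24 h. Secreted/surface IL-1α quantified by ELISA; gain-of-signal fitted relative to DMSO baseline. Parallel SRB total-protein staining tracked cytotoxicity.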

[18] = read-out: Decorin, DCN (gene 1634); experiment: BSK_MyoF_Decorin: BioMAP Diversity Plus: MyoF Assay for Decorin Biomarker Activity (AID 2284265); conditions: primary human lung fibroblasts
Method in brief: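 Lung fibroblast cultures, 24 h chemical exposure. Decorin by ELISA, positive fitting direction, DMSO baseline.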

[19] = read-out: KRT18 (gene 3875); experiment: BSK_BF4T_Keratin818: BioMAP Diversity Plus: BF4T Assay for Keratin 818 Biomarker Activity (AID 2284266); conditions: primary human bronchial epithelial cells with fibroblasts
Method in brief: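 Co-culture of human bronchial epithelial cells and dermal fibroblasts, chemical exposure 24 h. Keratin 8/18 measured by ELISA; positive-direction fit vs DMSO. SRB total protein run in parallel cultures for cytotoxicity.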

[20] = BSK_MyoF_SRB: Viability Assessment in the BioMAP Diversity Plus: MyoF Assay (AID 2284267); conditions: primary human lung fibroblasts;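 further: total protein by SRB absorbance in parallel cultures as cytotoxicity measure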
Method in brief: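 Cytotoxicity in primary human lung fibroblasts is gauged by SRB total-protein staining 24 h after dosing, with DMSO as the negative control.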

Measured: AC50

OC(O)(C(F)C(O)(O)C(F)(F)F)C(F)(F)F
active: [2] 40.6 µM and 22.3 µM | [7] 8.03 µM and 15 µM | [9] 5.44 µM and 7.95 µM
inactive: all other assays above

NCC(F)(F)C(F)(F)C(F)(F)C(F)(F)F
inactive: all assays above

OCc1c[nH]c2ccccc12
inactive: [1] | [3] | [10] | [15] | [18] | [20]
active: [2] 1.81 µM

OCCC(F)(F)C(F)(F)C(F)(F)C(F)(F)F
inactive: all assays above

O=C(Cl)C(F)(F)C(F)(F)C(F)(F)C(=O)Cl
inactive: all assays above

FC(F)(F)C(F)(F)C(F)(F)C(F)(F)C(F)(F)C(F)(F)I
active: [1] 17.8 µM and 30 µM | [7] 47.4 µM | [10] 38.6 µM and 22.2 µM | [20] 25.6 µM and 26.5 µM
inactive: [2] | [3] | [4] | [5] | [6] | [7] | [8] | [9] | [11] | [12] | [13] | [14] | [15] | [16] | [17] | [18] | [19]

From PubChem BioAssay (EPA / NIEHS)
